Pf growth 96h: P. falciparum growth inhibition at 96 hour, primary screen for plastid delayed-death inhibitors | P. falciparum luciferase reporter growth, 96 h | Potency, µM (highest dose often 28.7 µM), hits mostly inhibitors | 6.9% of 320,000 active | AID 504834
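Compounds incubated with erythrocytes infected by luciferase-expressing P. falciparum (2% hematocrit, 0.05% parasitemia final) for 96 hours, 37 C in 5% CO2. Growth inhibition scored as decreased luciferase luminescence.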
AMA1 RON2 block: AMA1-RON2 (P. falciparum) interaction inhibition. AlphaScreen AMA1-biotinylated RON2 peptide binding. 0.2% of 360,000 active. Potency, µM (series often up to 58.2 µM), hits mostly inhibitors; note: nearly all actives have a fitted effect of over 45% in size
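AMA1 (3D7) with his tag at 25 nM final met compounds first, then biotinylated RON2 peptide at 25 nM; detection used donor plus acceptor beads, 10 µg/mL apiece, read by AlphaScreen after 30 min at room temperature.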
Pf growth 48h: inhibits P. falciparum growth in the first generation, 48 h. P. falciparum luciferase growth in erythrocytes, 48 h. Potency, µM (top dose mostly 28.7 µM), most hits filed as inhibitors. 5.9% of 310,000 active
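First compound was added to culture medium, then infected red cells at 0.1% parasitemia and 2% hematocrit (final). After incubation at 37 C under 5% CO2, luciferase detection reagent was dispensed and light output recorded.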
NS1 inh: blocks influenza NS1 protein function; Potency, µM (doses to about 46.1 µM); 0.4% of 270,000 active; AID 2326; calls by dose curve; note: actives are rising curves; nearly all actives have a fitted effect of over 50% in size
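Recovery from NS1-induced slow growth read by OD600 in budding yeast switched to galactose assay medium (pH 6.0, -URA) at 1:100 dilution. Compound 23 nl per well; the matching strain lacking NS1 serves as control.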
SARS PLP yeast: inhibitors of SARS-CoV papain-like protease in yeast; S. cerevisiae expressing SARS-CoV PLpro, growth rescue; Potency, µM (series often up to 32.9 µM), most hits filed as activators; 0.19% of 330,000 active; AID 485353; calls by dose curve; note: nearly all actives have a fitted effect of over 55% in size
HCV inh: HCV inhibition; Huh7.5.1 HCVcc-Cre infection, luciferase reporter, 44 h; Potency, µM (highest dose often 41.8 µM), most hits filed as inhibitors; 3.4% of 340,000 active
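Compounds are dispensed onto cells plated 4 h earlier at 1,000 per well, with HCVcc-Cre virus (about 0.5 moi) added next. Following 44 h of culture, luminescent signal is measured for 15 sec after 15 min with substrate at room temperature.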
Of the large screens only hits and unclear results are named; the others gave an inactive call. An excerpt weighted towards active compounds, which were near 12% of everything screened. Unless noted, calls come from the whole dose curve; as a rule, active = well fitted curve in the direction sought with a large enough effect; inconclusive = small, poorly fitted or top-dose-only effect, or another doubt; inactive = no such curve, though single readings can be large; an effect the other way counts as inactive or inconclusive.

COc1ccc2cc(C(C)c3nc4ccccc4c(=O)n3N)ccc2c1 (centres undefined)	Pf growth 96h 1.2µM, Pf growth 48h inconclusive, SARS PLP yeast inconclusive
CC(Oc1ccccc1)C(=O)Nc1nc(-c2ccccn2)cs1 (centres undefined)	Pf growth 96h 2.3µM, Pf growth 48h 1.9µM, HCV inh inconclusive (no result: NS1 inh)
Cc1onc(-c2ccccc2)c1C(=O)OCC(=O)Nc1cc(S(=O)(=O)N2CCOCC2)ccc1Cl	Pf growth 96h inconclusive, HCV inh inconclusive
CCC(=O)N1CCc2cc(S(=O)(=O)NCCC(=O)N3CCN(c4ccccc4)CC3)ccc21	Pf growth 48h inconclusive
COC(=O)c1c(NC(=O)c2c(-c3ccccc3Cl)noc2C)sc2c1CCC2	Pf growth 96h 2.1µM (no result: Pf growth 48h)
Cc1ccc(C(=O)Nc2sc3c(c2C(=O)O)CCCCC3)o1	Pf growth 96h inconclusive
O=C(NCCNC(=O)c1ccc(-c2ccc(Cl)c(Cl)c2)o1)c1cnccn1	Pf growth 96h inconclusive, HCV inh inconclusive
Cn1c(=O)c2c(nc(NCCCO)n2CCc2ccccc2)n(C)c1=O	none
Cc1sc2nc3c(C(=O)N4CCN(c5ncccn5)CC4)cccn3c(=O)c2c1C	none (no result: Pf growth 96h, AMA1 RON2 block, Pf growth 48h, SARS PLP yeast, HCV inh)
COC(=O)c1c(NC(=O)C2c3ccccc3Oc3ccccc32)sc(C)c1C	Pf growth 96h inconclusive, HCV inh inconclusive
O=C(CN(c1ccccc1F)S(=O)(=O)c1ccccc1)Nc1ccc2c(c1)OCCO2	Pf growth 96h 4.15µM, HCV inh inconclusive
CCNc1nc(NC(C)C)nc(N(C#N)CCOc2ccccc2)n1	Pf growth 48h inconclusive, HCV inh 22.4µM (no result: Pf growth 96h)
COc1ccc(C(OCC(O)CNCCc2ccc(S(N)(=O)=O)cc2)c2ccc(OC)cc2)cc1 (centres undefined)	Pf growth 96h 12µM, HCV inh inconclusive (no result: Pf growth 48h)
COc1cc(NC(=O)Nc2ccccc2OC)c(OC)cc1NC(=O)CN1CCCCC1	Pf growth 48h 6.6µM, HCV inh 2.2µM
Cc1ccc(NC(=O)COC(=O)CCC2CCCC2)cc1S(=O)(=O)N1CCOCC1	none (no result: Pf growth 96h, Pf growth 48h, NS1 inh)
COC(=O)[C@]1(Cc2ccccc2)N[C@H](c2ccc(SC3CCCCC3)c(OC)c2)[C@@H]2C(=O)N(C)C(=O)[C@@H]21	HCV inh inconclusive (no result: Pf growth 96h, Pf growth 48h, NS1 inh)
O=C(Nc1ccc(NC(=O)c2ccc(Cl)cc2Cl)cc1)c1cccs1	Pf growth 96h inconclusive
Cc1ccc(C)c(NC(=O)CN(C)C(=O)c2cc3ccccc3oc2=O)c1	none (no result: Pf growth 96h, Pf growth 48h, NS1 inh)
O=C(N/N=C/c1sc(N2CCOCC2)nc1-c1ccccc1)c1ccccc1F	Pf growth 96h inconclusive, Pf growth 48h inconclusive, HCV inh inconclusive
CCN(CC)C(=O)c1sc(NC(=O)C(Sc2ccccc2)c2ccccc2)c(C(=O)OC(C)C)c1C (centres undefined)	Pf growth 96h 0.41µM, HCV inh 10µM (no result: Pf growth 48h)
COc1ccc(N)cc1NC(=O)CN1CCCC1	Pf growth 96h 0.12µM
COc1ccccc1CN1CC(C(=O)NCc2nccn2C)CCC1=O (centres undefined)	none
O=c1cc(-c2ccccc2)cc(-c2ccccc2)n1CCCO	Pf growth 96h inconclusive, Pf growth 48h 9.28µM, HCV inh inconclusive (no result: NS1 inh)
COc1ccc(Nc2c3c(nc4ccccc24)CCCC3)cc1OC	HCV inh inconclusive (no result: NS1 inh)
COc1ccc(CN2C=C3C(=O)C(C)(OC(=O)CCc4ccccc4)C(=O)C=C3C=C2c2ccc(C#N)cc2)cc1 (centres undefined)	Pf growth 96h inconclusive, Pf growth 48h 9.3µM
CC(C)C(=O)N1CCN(c2ccc([N+](=O)[O-])c(NC(C)c3ccccc3)c2)CC1 (centres undefined)	Pf growth 48h 9.3µM, HCV inh inconclusive
CCOC(=O)CNC(=O)C1CCN(S(=O)(=O)c2ccc(-c3nn[nH]n3)cc2)CC1	none
O=C(CC1C(=O)NCCN1Cc1ccccc1)NCCCOc1cccnc1 (centres undefined)	none
CCN=c1scc(-c2ccc3c(c2)NC(=O)CO3)n1N=C1CCCC1	Pf growth 96h inconclusive, Pf growth 48h inconclusive, HCV inh 15.8µM
CN(CC(=O)Nc1cccc(F)c1)C(=O)CC1CCCCC1	Pf growth 96h inconclusive, Pf growth 48h inconclusive (no result: NS1 inh)
O=C(C1=C(O)C(=O)N(CCCn2ccnc2)C1c1cccc(Br)c1)c1ccco1 (centres undefined)	none
O=C(c1ccc(F)cc1)C1CCN(C(=O)Nc2ccccc2Cl)CC1	Pf growth 96h 2.94µM (no result: NS1 inh)
CCCC(=O)N(Cc1cc(=O)[nH]c2ccccc12)c1ccc(C)cc1C	Pf growth 96h inconclusive, Pf growth 48h inconclusive
Cc1ccc(C)c(-n2c3nc(=O)n(C)c(=O)c-3cc3ccccc32)c1	none
O=C(Nc1nccs1)c1ccc(COc2ccc(F)cc2)o1	HCV inh inconclusive
Cc1ccc(N(C)C(=O)c2ccc(CNc3c(N4CCC(C)CC4)c(=O)c3=O)cc2)cc1	Pf growth 96h inconclusive, Pf growth 48h 9.28µM
Cc1ccc(/C=C/C(=O)c2ccccc2O)cc1	AMA1 RON2 block inconclusive
COc1cc(Cl)ccc1NC(=O)COc1ccccc1C(=O)N1CCN(c2ccc(O)cc2)CC1	Pf growth 96h inconclusive, Pf growth 48h 5.9µM
CC(=O)N1CCc2cc(S(=O)(=O)NCCC(=O)NCCc3ccc(C)cc3)ccc21	Pf growth 48h inconclusive, HCV inh 10µM
CCN(CC)c1ccc(-c2nnc(SCC(=O)N(CCOC)c3c(N)n(CC(C)C)c(=O)[nH]c3=O)o2)cc1	Pf growth 96h inconclusive, Pf growth 48h 1.7µM (no result: NS1 inh)
CC(=O)Nc1ccc(S(=O)(=O)Nc2cccc(-n3c(C)nc4ccccc4c3=O)c2)cc1	Pf growth 48h inconclusive (no result: NS1 inh)
COC(=O)c1sc(NC(=O)C2CCCO2)c(C(=O)OC)c1C (centres undefined)	Pf growth 96h inconclusive, Pf growth 48h inconclusive
COC(=O)c1c(NC(=O)C(=O)NCCCN2CCOCC2)sc2c1CCCC2	Pf growth 96h inconclusive, HCV inh 22µM
Cc1ccccc1OCCn1cc(/C(N)=N/O)c2ccccc21	Pf growth 96h 9.3µM, HCV inh inconclusive (no result: Pf growth 48h)
O=C(Nc1ccc(Nc2ccccc2)cc1)c1c(F)c(F)c(F)c(F)c1F	HCV inh inconclusive
CCOC(=O)c1c(C)[nH]c(C(=O)OCc2c(C)noc2C)c1C	Pf growth 96h inconclusive, Pf growth 48h inconclusive, HCV inh 11µM
CCC1CCCCN1C(=O)COC(=O)c1cc2ccccc2cc1O (centres undefined)	none (no result: Pf growth 48h)
COc1cc(NC(=O)c2cccs2)ccc1NC(=O)c1ccco1	HCV inh inconclusive
Cc1cc(Br)c(NC(=O)COC(=O)C2CCCCC2)c(Br)c1	none (no result: Pf growth 96h, Pf growth 48h, NS1 inh)

Screens deposited in PubChem BioAssay by National Center for Advancing Translational Sciences (NCATS).
